We go through 14 compounds from PubChem BioAssay (NCI).

SMILES strings stand for the structures. This is part of a sample that, as a whole, favours compounds with a hit. Of some 83,000 tested, about 20% had one in any assay.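 Treatment: one concentration, 48 hours, 96-well format. Scoring: percent growth, with anything below 10 considered active.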 Values without a mark were called inactive. Active and inactive are the calls of the source.

The experiment has as its system SK-OV-3 ovarian. Kind of experiment: NCI-60 one-dose screen, 48 h (100 = growth as untreated, 0 = no growth, -100 = all killed). As to conditions: 10 µM unless noted.
In the case of `C=CCn1c(C)nc2cc(Nc3nc(N4CCCC4)nc4ccccc34)ccc21`, the growth is 123%.

Take `Cc1ccc(/C=C/c2c(C(=O)/C=C/c3ccc(Cl)cc3)c(C)nc3ccccc23)cc1`: the growth was 55.1%.

In the case of `COc1cc(/C=C/C(=O)c2cccc(-n3cc(-c4ccccc4)[nH]c3=O)c2)ccc1O`, the growth is 92.2%.

As for `C=CCOC1=CC(=O)c2ccccc2C1=O`, the growth was 109%.

On to `Cn1cc(-c2csc(-c3ccccc3)n2)c2cccnc21`, for which the growth is -30.1% [100 µM] (active).

Consider `O=C(COc1ccc(/C=C2\Oc3ccccc3C2=O)cc1)Nc1nc2c(s1)CCCC2`, for which the growth is 27.3%.

For `COc1ccc(C2c3ccc4ccccc4c3Oc3nc(C)[nH]c(=O)c32)cc1` (centres undefined), the growth was 100%.

Take `CN(C)c1ccc(-c2ccc3[nH]c(=O)nc(-c4ccccc4)c3c2)cn1`: the growth is 63.5%.

`O=C1/C(=C\c2c[nH]c3ccccc23)c2ccccc2N1c1c(Cl)cccc1Cl`: the growth was 22.7%.

As for `Cc1cc(/C=C\c2ccc3ccccc3[n+]2C)c(O)c2ncccc12`, the growth was 20.9%.

In the case of `O=C1N=c2cc3c(cc2=C/C1=C/c1sc(=S)n(CCc2ccc(O)cc2)c1O)OCCO3`, the growth is 105%.

With `N#Cc1nc(C#N)c(Sc2ccccc2)c(Sc2ccccc2)c1Sc1ccccc1`, the growth was -10.3% (active).

In the case of `Cc1cc(NCCCCNc2ccnc3cc(Cl)ccc23)nc(Nc2ccc(C(=O)N3CCCC3)cc2)n1`, the growth was 106%.

As to `CC(C)CCC[C@@H](C)[C@H]1CC[C@H]2[C@@H](Nc3ccc(O)cc3)CCC[C@]12C`, the growth was 75.3%.
